Assay results taken from PubChem BioAssay AID588738 (National Center for Advancing Translational Sciences (NCATS), 2011).
Calls of active or inactive are those of the source. The rule behind the calls is not given here.

assay: High Content Assay for Compounds that inhibit the Assembly of the Perinucleolar Compartment:Cell Migration SAR; conditions: PC3M 3D collagen invasion, Hoechst imaging, 5 d
Description: The perinucleolar compartment (PNC) is a non-membrane-bound nuclear subdomain that is associated with but structurally distinct from the nucleolus. The PNC is a heritable trait, in which the number of PNCs per cell in daughter cells often mimics that of their mother cells. The PNC is heterogeneous in shape, is stable through interphase, disassembles during mitosis, and reassembles in early G1. The PNC is concentrated with newly synthesized RNA polymerase III (pol III) RNAs (MRP RNA, RNAse P H1 RNA, hY RNAs[hY1, 2, 5], Alu RNA, and SRP [7SL] RNA) and RNA binding proteins (nucleolin, PTB, CUG-BP, KSRP, Raver1, Raver2, and Rod). […] In collaboration between Sui Huang from Northwestern University and the NCGC, a high content assay was developed and screened. The hits were then tested in follow-up assays. High-content tumor cell migration assays in 3-dimensional extracellular matrices are powerful tools for modeling and understanding the biology of this critical step in the process of metastasis. However, most of the available methods are not amenable to the throughput required by studies of comparative pharmacology or small scale screening. For this reason, we worked with BellBrook Labs(R) to test our compounds in their automated high-content tumor cell invasion assays.[35] […]

SMILES	Potency
N=c1c2c(-c3ccccc3)c(-c3ccccc3)n(Cc3ccccc3)c2ncn1C1CCC(O)CC1 (stereo unspecified)	3.98 µM (active)
